Rows were chosen to be rich in hits. Some 11% of all compounds tested hit in one or more screens of this group.
HP1b binding inh: HTS for Inhibitors of HP1-beta Chromodomain Interactions with Methylated Histone Tails; AID 540317, 2011; 390,000 compounds, 0.56% hits; Potency, µM (titrated, usually from 114 µM), inactives show at the top dose activity change, negative = inhibition, actives largely listed as inhibitors; AlphaScreen HP1-beta / biotin-H3K9me3 peptide binding; also: nearly all actives have a fitted effect of over 70% in size
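HP1-beta protein (50 nM final) preincubated 30 min at room temperature with biotinylated H3(1-18)K9me3 peptide (50 nM) in PBS pH 7.4, 0.01% Tween-20, then compound added for 30 min. AlphaScreen streptavidin donor/nickel chelate acceptor beads (10 ug/mL final), 30 min dark, luminescence read.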
BAZ2B block: qHTS Assay for Inhibitors of BAZ2B; Potency, µM (top dose mostly 114 µM), inactives show top-dose activity change, negative = inhibition, most hits filed as inhibitors; AlphaScreen BAZ2B-H3K14Ac peptide displacement; 360,000 compounds, 4.4% hits; Bromodomain adjacent to zinc finger domain protein 2B (Homo sapiens), Q9UIF8; AID 504333, 2011; also: % is scaled to controls: 0 for no effect and ±100 for the full control effect; nearly all actives have a fitted effect of over 60% in size
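In this displacement format the biotinylated H3(5-23) peptide acetylated at Lys14 serves as ligand at 50 nM, with BAZ2B at 50 nM in PBS pH 7.4 containing 0.01% Tween-20. Donor and acceptor beads are 10 ug/mL final.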
JMJD2A Tudor inh: qHTS Assay for Inhibitors of JMJD2A-Tudor Domain; 390,000 compounds, 4.4% hits; AID 504339, 2011; AlphaScreen JMJD2A-Tudor / H3K4me3 peptide binding; Potency, µM (series often up to 114 µM), inactives show top-dose activity change, negative = inhibition, actives largely listed as inhibitors; also: % is scaled to controls: 0 for no effect and ±100 for the full control effect; nearly all actives have a fitted effect of over 50% in size
Target sequence (O75164 whole entry, looked up, the tested form may be a part): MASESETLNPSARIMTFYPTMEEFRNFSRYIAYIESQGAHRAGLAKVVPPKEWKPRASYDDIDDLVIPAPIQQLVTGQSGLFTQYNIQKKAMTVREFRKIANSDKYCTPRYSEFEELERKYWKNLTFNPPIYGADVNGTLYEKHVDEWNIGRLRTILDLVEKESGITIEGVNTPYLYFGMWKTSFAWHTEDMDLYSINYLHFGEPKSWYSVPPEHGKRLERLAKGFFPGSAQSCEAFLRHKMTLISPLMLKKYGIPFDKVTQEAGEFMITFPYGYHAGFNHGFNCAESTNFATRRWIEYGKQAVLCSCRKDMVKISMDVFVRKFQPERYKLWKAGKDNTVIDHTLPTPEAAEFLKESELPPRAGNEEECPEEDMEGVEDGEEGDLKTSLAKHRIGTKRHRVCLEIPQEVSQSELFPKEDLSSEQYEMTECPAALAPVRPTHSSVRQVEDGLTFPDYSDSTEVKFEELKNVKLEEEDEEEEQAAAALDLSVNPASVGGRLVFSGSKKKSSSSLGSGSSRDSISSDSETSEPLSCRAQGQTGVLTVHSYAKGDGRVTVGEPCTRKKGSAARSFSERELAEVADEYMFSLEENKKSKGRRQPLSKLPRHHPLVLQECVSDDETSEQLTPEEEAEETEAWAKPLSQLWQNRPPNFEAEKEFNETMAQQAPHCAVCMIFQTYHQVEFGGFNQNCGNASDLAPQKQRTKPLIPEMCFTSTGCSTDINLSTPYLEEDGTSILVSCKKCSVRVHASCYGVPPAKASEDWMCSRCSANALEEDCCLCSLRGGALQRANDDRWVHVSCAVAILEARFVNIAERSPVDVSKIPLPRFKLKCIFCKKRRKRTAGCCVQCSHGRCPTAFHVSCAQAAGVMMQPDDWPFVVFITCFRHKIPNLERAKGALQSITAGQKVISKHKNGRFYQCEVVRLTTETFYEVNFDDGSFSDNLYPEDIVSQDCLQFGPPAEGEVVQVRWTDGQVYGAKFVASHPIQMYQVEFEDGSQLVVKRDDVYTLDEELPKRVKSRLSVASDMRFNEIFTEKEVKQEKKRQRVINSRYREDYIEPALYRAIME
L3MBTL1 inh: qHTS Assay for the Inhibitors of L3MBTL1; Potency, µM (top dose mostly 57.1 µM), for the others: at the highest dose activity, negative = inhibition, hits mostly inhibitors; 230,000 compounds, 0.66% hits; Lethal(3)malignant brain tumor-like protein 1 (Homo sapiens), Q9Y468; AID 485360, 2010; AlphaScreen L3MBTL1–H3K9me1 peptide binding; also: % is scaled to controls: 0 for no effect and ±100 for the full control effect; nearly all actives have a fitted effect of over 60% in size
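L3MBTL1 50 nM + b-AHA-H3(1-15)K9me1 75 nM, 30 min RT; compound added, 30 min RT; streptavidin donor/Ni-chelate acceptor beads 10 ug/mL each final, 30 min RT dark; AlphaScreen read.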
G9a block: qHTS Assay for Inhibitors of Histone Lysine Methyltransferase G9a; Potency, µM (series often up to 102 µM), for inactives: top-dose activity, negative = inhibition, actives largely listed as inhibitors; Histone-lysine N-methyltransferase EHMT2 (Homo sapiens), Q96KQ7; G9a H3K9 monomethylation, AlphaScreen, 2 h; 350,000 compounds, 8.8% hits; also: % is scaled to controls: 0 for no effect and ±100 for the full control effect; nearly all actives have a fitted effect of over 75% in size
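G9a (20 nM) was preincubated 15 min with compound, then reacted 2 h at room temperature with 500 nM biotin-H3K9 peptide and 20 µM SAM. Monomethyl-H3K9 detected by AlphaScreen using anti-H3K9me1 antibody.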
* hit, by the source's call; ? = inconclusive; nt = no result shown; [ ] = another dose, or the depositor's remark. Calls follow the shape of the dose curve; as a rule, active = well fitted inhibition curve with a large enough effect; inconclusive = small, poorly fitted or top-dose-only effect; inactive = no such curve, though single readings can be large or run the other way. Potency is read from the fitted curve at half-maximal effect.

SMILES	HP1b binding inh	BAZ2B block	JMJD2A Tudor inh	L3MBTL1 inh	G9a block
Cc1onc(NC(=O)c2ccc(Cl)cc2Cl)c1Br	11%	-5%	-22%	nt	18µM*
CC(/C=C1\SC(=S)N(NS(=O)(=O)c2ccc(C)cc2)C1=O)=C\c1ccccc1	-24%	35µM*	56µM*	-16%	10µM*
OC(CN1CCOCC1)c1ccc(F)cc1 (stereo unspecified)	?	50µM*	20µM*	-6%	-41%
O=C1CCSc2cccc3cccc(c23)N1	5%	-24%	-8%	-5%	-32%[59 µM]
C/C(CC(=O)N1CCN(C=O)CC1)=N\NC(=O)c1ccc(Cl)cc1	61%	-4%	2%	3%	-25%
CCCN(Cc1cccs1)C(=O)Nc1cc(Cl)ccc1C	63%	0%	-1%	nt	-11%[59 µM]
CCN1C(=O)c2ccccc2Sc2ccc(NC(=O)Nc3cccc([N+](=O)[O-])c3C)cc21	13%[57 µM]	1%	-21%	nt	0%[59 µM]
Cc1ccc(S(=O)(=O)CCNC(=O)Cc2ccccc2)cc1	-3%	-12%	20µM*	5%	2%
O=C(NC1CCCCCC1)c1c(O)c2ccccc2[nH]c1=O	8%	-7%	-27%	-3%	?
O=c1nc2cccc3c2=c(/c1=C(\O)c1ccccc1)c1ccccc1c3=O	36%	89µM*	-30%	-29%	?
Cc1ccccc1CNC(=O)CN1C(=O)C2CCCCN2c2ccc(C(=O)N3CCCC3)cc21 (stereo unspecified)	13%[57 µM]	-6%	-23%	nt	-1%[59 µM]
Cc1cc(O)c(CN2CCN(c3ccc(F)cc3)CC2)c2oc(=O)cc(C)c12	22%	-7%	-14%	nt	-8%[59 µM]
COc1ccc(C2/C=C\CN(Cc3ccc(N(C)C)cc3)CC(=O)N2Cc2ccc(F)cc2)cc1 (stereo unspecified)	?	32µM*	25µM*	nt	?
CCOC(=O)c1c(NS(=O)(=O)c2cccc(OC)c2)sc2c1CCC2	13%	-7%	?	?	?
CC1=C(C(=O)OCc2ccccc2)C(c2ccc([N+](=O)[O-])cc2)NC(=O)N1CCCC(=O)O (stereo unspecified)	43%	-7%	-13%	1%	45µM*
Cc1ccc(-n2ncc3c(NC4CCCCC4)ncnc32)cc1	15%	6%	-5%	nt	0%[59 µM]
Cc1cccc(CNC(=O)c2sc3ncnc(N(C)C4CCCCC4)c3c2C)c1	32%	3%	-4%	nt	4%[59 µM]
Cc1cc(Nc2ccc(O)cc2)ccc1N	11µM*	6.3µM*	?	-19%	-2%[0.501 µM]
O=C(NN=C1c2ccccc2-c2ccccc21)c1ccccc1	35%	28µM*	-30%	3.2µM*	10µM*
COc1ccc(CCN(Cc2cc3cc(C)ccc3[nH]c2=O)C(C)=O)cc1OC	50%	-1%	-3%	9%	nt
COc1cccc(NC(=O)Cn2c(=O)n(CC(=O)NCc3ccc(C)cc3)c(=O)c3sccc32)c1	3%	-12%	-14%	nt	-27%[59 µM]
CN1CCN(C(=S)c2ccc(-c3cccc([N+](=O)[O-])c3)o2)CC1	-29%	?	50µM*	-14%	40µM*
Cc1ccc(OCCC(=O)Nc2ccc(F)c(Cl)c2)cc1	64%	6%	11%	18%	37%[59 µM]
COc1cc(-c2nc3cnccn3c2Nc2ccc3c(c2)OCCO3)ccc1O	0%	2%	-35%	-13%	?
COc1cccc(Cn2cc(C(=O)c3ccc(Cl)cc3)c(=O)c3ccccc32)c1	20%	-19%	-27%	nt	-4%[59 µM]
SMILES	HP1b binding inh	BAZ2B block	JMJD2A Tudor inh	L3MBTL1 inh	G9a block
Cc1ccc(CN2CCNC(=O)C2CC(=O)N(C)C2CCCCC2)cc1 (stereo unspecified)	28%[57 µM]	-12%	4%	nt	45µM*
Oc1ccccc1/C=N/NC1=NCCCCC1	44%	10%	-13%	4%	nt
CCN(CC)CCNC(=O)c1cc(Nc2ccc(OC)c(OC)c2)nc2ccccc12	-15%	40µM*	?	nt	71µM*
COc1cccc(C(=O)/C=C/Nc2cccc(O)c2)c1	10%	-33%	-32%	nt	14µM*
C#CCOCCOCCOCCNc1nc(N2CCOCC2)nc(N2CCN(C(=O)[C@H](CCCCN)n3cc([C@@H](N)C(C)CC)nn3)CC2)n1 (stereo partly specified)	36%	-37%	-11%	1%	?
O=C1NC(=O)/C(=C\c2ccsc2)N1	-3%	45%	32µM*	nt	-12%
